The source of these data is PubChem BioAssay (EPA / NIEHS).

SMILES strings stand for the structures. Values joined by “and” are separate entries in the source; they are usually repeats but may differ in a detail not shown here. Equal entries are not always repeated. More than one record can exist for a structure, and the calls need not agree. Active and inactive are the calls of the source. The calls were made as follows: active = hit-call score of the fitted dose curve at least 0.9, where 1 is the maximum; inactive = score below 0.9.

Read-out in assay [1]: Monocyte Chemoattractant Protein-1 (MCP1), CCL2 (gene 6347)
The assay is described as follows: BSK_hDFCGF_MCP1: BioMAP Diversity Plus: hDFCGF Assay for Monocyte Chemoattractant Protein-1 (MCP1) Biomarker Activity (AID 2284285). Conditions: primary human foreskin fibroblasts. The method, then: BSK_hDFCGF is a cell-based, multiplexed-readout assay that uses foreskin fibroblast, a human skin primary cell, with measurements taken at 24 hours after chemical dosing in a 96-well plate.BSK_hDFCGF_MCP1 is an assay component measured in the BSK_hDFCGF assay. It measures MCP-1 antibody related to regulation of gene expression using ELISA technology.Data from the assay component BSK_hDFCGF_MCP1 was analyzed at the endpoint, BSK_hDFCGF_MCP1, in the positive analysis fitting direction relative to DMSO as the negative control and baseline of activity. Using a type of binding reporter, gain or loss-of-signal activity can be used to understand protein changes. To generalize the intended target to other relatable targets, this assay endpoint is annotated to the 'cytokine' intended target family, where the subfamily is 'chemotactic factor'.
(§1) The levels of cell surface (or secreted, indicated by the prefix "s") biomarker endpoints were measured by ELISA. Overt cytotoxicity to cells in confluent adherent cultures (all systems other than the BT system) was assessed by measuring total protein levels using sulforhodamine B (SRB) staining in parallel cultures at the time of biomarker measurements, indicated as SRB endpoints. For proliferation assays for adherent cell types, individual cell types are cultured at sub-confluence and relative cell numbers quantified by SRB staining at time points optimized for each system (48 h: 3C and CASM3C systems; 72 h: BT and HDF3CGF systems; 96 h: SAg system). SRB was performed by staining cells with 0.1% SRB after fixation with 10% TCA and reading wells at 560 nm.Viability and proliferation of PBMC (T cells) was quantified by Alamar Blue reduction for the SAg and BT systems. For PBMC viability (referred to as PBMC Cytotoxicity within the assay endpoint names), cells were plated (75,000/well in a 96-well plate) and then chemical samples added for 1 h before addition of activators, SEB and TSST-1 (20 ng/mL final concentration each). Cells were incubated for 90 h. Then, Alamar Blue (20 uL/well) (Invitrogen, Cat DAL1100) was added for 6 h, and the plates were read with a fluorescence microplate reader at 546/580 nm (excitation/emission). For PBMC proliferation, cells were plated and activated as above but incubated for only 16 h prior to addition of Alamar Blue. Plates were read after 6 h.

Read-out in assay [2]: Vascular cell adhesion molecule 1 (VCAM1), VCAM1 (gene 7412)
The assay is described as follows: BSK_IMphg_VCAM1: BioMAP Diversity Plus: IMphg Assay for Vascular cell adhesion molecule 1 (VCAM1) Biomarker Activity (AID 2284286). Conditions: primary human endothelial cells with macrophages. The method, then:
(§2) BSK_IMphg is a cell-based, multiplexed-readout assay that uses venular endothelial cells and macrophages, a human vascular primary cell, with measurements taken at 24 hours after chemical dosing in a microplate: 96-well plate.BSK_IMphg_VCAM1 is an assay component measured in the BSK_IMphg assay. It measures VCAM-1 antibody related to regulation of gene expression using ELISA technology.Data from the assay component BSK_IMphg_VCAM1 was analyzed at the endpoint, BSK_IMphg_VCAM1, in the positive analysis fitting direction relative to DMSO as the negative control and baseline of activity. Using a type of binding reporter, gain or loss-of-signal activity can be used to understand protein changes. To generalize the intended target to other relatable targets, this assay endpoint is annotated to the 'cell adhesion molecules' intended target family, where the subfamily is 'Immunoglobulin CAM'.
as §1

Read-out in assay [3]: Intercellular Adhesion Molecule 1 (ICAM1), ICAM1 (gene 3383)
The assay is described as follows: BSK_hDFCGF_ICAM1: BioMAP Diversity Plus: hDFCGF Assay for Intercellular Adhesion Molecule 1 (ICAM1) Biomarker Activity (AID 2284287). Conditions: primary human foreskin fibroblasts. A digest of the protocol:
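ICAM-1 ELISA readout 24 h after dosing, DMSO as baseline, in human dermal foreskin fibroblast cultures. Cytotoxicity checked in parallel wells by SRB staining (0.1% SRB, 10% TCA fixation, 560 nm).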

Read-out in assay [4]: CD40, CD40 (gene 958)
The assay can be described thus: BSK_IMphg_CD40: BioMAP Diversity Plus: IMphg Assay for CD40 Biomarker Activity (AID 2284288). Conditions: primary human endothelial cells with macrophages. In outline:
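ELISA read-out of cell-surface CD40 at 24 h in human venular endothelial cell/macrophage co-cultures. Activity fitted in the positive direction against DMSO; parallel SRB staining (560 nm) gauges overt cytotoxicity.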

Read-out in assay [5]: TIMP metallopeptidase inhibitor 2 (TIMP2), TIMP2 (gene 7077)
The assay can be described thus: BSK_hDFCGF_TIMP2: BioMAP Diversity Plus: hDFCGF Assay for TIMP metallopeptidase inhibitor 2 (TIMP2) Biomarker Activity (AID 2284289). Conditions: primary human foreskin fibroblasts. In outline: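 Primary human foreskin fibroblasts in the hDFCGF system, dosed for 24 h; TIMP-2 level measured by ELISA, fitted in the positive direction against DMSO; cytotoxicity checked in parallel by sulforhodamine B total protein staining.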

Read-out in assay [6]: Interleukin-1 alpha (IL1a), IL1A (gene 3552)
The assay can be described thus: BSK_IMphg_IL1a: BioMAP Diversity Plus: IMphg Assay for Interleukin-1 alpha (IL1a) Biomarker Activity (AID 2284290). Conditions: primary human endothelial cells with macrophages. The method, then:
as §2, with “plate.BSK_IMphg_IL1a” for “plate.BSK_IMphg_VCAM1”, “IL-1a” for “VCAM-1”, “BSK_IMphg_IL1a” for “BSK_IMphg_VCAM1”, “BSK_IMphg_IL1a,” for “BSK_IMphg_VCAM1,”, “'cytokine'” for “'cell adhesion molecules'”, “'interleukins'.” for “'Immunoglobulin CAM'.”
as §1

Read-out in assay [7]: E-selectin (Homo sapiens) (UniProt P16581)
The assay can be described thus: BSK_IMphg_ESelectin: BioMAP Diversity Plus: IMphg Assay for Eselectin Biomarker Activity (AID 2284291). Conditions: primary human endothelial cells with macrophages. Here is the method:
as §2, with “plate.BSK_IMphg_ESelectin” for “plate.BSK_IMphg_VCAM1”, “E-selectin” for “VCAM-1”, “BSK_IMphg_ESelectin” for “BSK_IMphg_VCAM1”, “BSK_IMphg_ESelectin,” for “BSK_IMphg_VCAM1,”, “'selectins'.” for “'Immunoglobulin CAM'.”
as §1

Read-out in assay [8]: KRT18 (gene 3875)
The assay can be described thus: BSK_BE3C_Keratin818: BioMAP Diversity Plus: BE3C Assay for Keratin 818 Biomarker Activity (AID 2284282). Conditions: primary human bronchial epithelial cells. A digest of the protocol: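 Keratin 8/18 levels, detected by ELISA, served as the endpoint after 24 h chemical exposure of primary human bronchial epithelial cells. Gain of signal relative to DMSO negative control defined activity.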

Read-out in assay [9]: Matrix Metallopeptidase 9 (MMP9), MMP9 (gene 4318)
The assay is described as follows: BSK_BE3C_MMP9: BioMAP Diversity Plus: BE3C Assay for Matrix Metallopeptidase 9 (MMP9) Biomarker Activity (AID 2284283). Conditions: primary human bronchial epithelial cells. A digest of the protocol:
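Cells were dosed, incubated 24 h, then assayed for MMP-9 by ELISA; activity was fitted upward against DMSO. The system used human lung primary bronchial epithelial cells, with SRB total-protein staining run alongside for cytotoxicity.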

Read-out in assay [10]: Plasminogen activator inhibitor-1 (PAI1), SERPINE1 (gene 5054)
The assay can be described thus: BSK_CASM3C_PAI1: BioMAP Diversity Plus: CASM3C Assay for Plasminogen activator inhibitor-1 (PAI1) Biomarker Activity (AID 2284284).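 Also: PAI-1 protein level measured by ELISA 24 h after dosing.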 Conditions: primary human coronary artery smooth muscle cells.

Chain of E-selectin (Homo sapiens) (P16581 whole entry, looked up): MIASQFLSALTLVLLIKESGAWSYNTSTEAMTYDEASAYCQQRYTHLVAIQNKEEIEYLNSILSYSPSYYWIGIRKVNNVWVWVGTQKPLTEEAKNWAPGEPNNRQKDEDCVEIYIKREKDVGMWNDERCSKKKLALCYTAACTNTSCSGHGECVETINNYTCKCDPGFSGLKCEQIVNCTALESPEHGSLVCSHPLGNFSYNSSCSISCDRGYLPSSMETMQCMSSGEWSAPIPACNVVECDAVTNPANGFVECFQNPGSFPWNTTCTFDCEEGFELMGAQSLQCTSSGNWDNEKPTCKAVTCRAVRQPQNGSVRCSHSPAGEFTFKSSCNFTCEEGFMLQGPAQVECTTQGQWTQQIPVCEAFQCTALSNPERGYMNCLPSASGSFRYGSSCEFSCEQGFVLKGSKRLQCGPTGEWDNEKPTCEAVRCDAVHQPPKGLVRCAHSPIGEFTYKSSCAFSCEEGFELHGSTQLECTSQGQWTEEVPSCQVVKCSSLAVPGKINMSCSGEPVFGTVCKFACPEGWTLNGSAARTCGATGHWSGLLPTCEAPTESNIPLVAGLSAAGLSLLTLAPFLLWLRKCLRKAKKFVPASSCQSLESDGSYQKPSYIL

Regarding `FC(F)(I)C(F)(F)C(F)(F)C(F)(F)C(F)(F)C(F)(F)I`, the AC50 in assay [1] is 5.13 µM (active) [middle of 5 runs]; in assay [2], 43.1 µM (active) [middle of 5 runs]; in assay [3], 5.98 µM (active) [middle of 5 runs]; in assay [5] it was 5.93 µM (active) and 5.41 µM (active) and 5.49 µM (active); in [6], 30 µM (active) and 22.7 µM (active) and 39.1 µM (active); in assay [7], 46.1 µM (active) [middle of 5 runs]. For the same molecule, the outcome in [4], in [5] and in [6] was inactive.
For the molecule `NCC(F)(F)C(F)(F)C(F)(F)C(F)(F)C(F)(F)C(F)(F)C(F)(F)F`, the result in assay [8], in [9], in assay [10], in assay [1], in [2] and in assay [3] was inactive. The result in assay [4], in [5], in assay [6] and in assay [7] was inactive. Besides, the AC50 in assay [4] is 24 µM (active).
As to `OCCC(F)(F)C(F)(F)C(F)(F)C(F)(F)C(F)(F)C(F)(F)F`, the result in [8], in assay [9], in [10], in assay [2], in assay [4] and in assay [6] was inactive. In assay [7], the outcome was inactive. The AC50 in [1] was 49.6 µM (active) and 54.3 µM (active); in [3], 44 µM (active) and 54 µM (active); in assay [5] it was 52.5 µM (active) and 47 µM (active); in assay [7] it was 55.2 µM (active).
Consider `OCCC(F)(F)C(F)(F)C(F)(F)C(F)(F)C(F)(F)C(F)(F)C(F)(F)C(F)(F)F`, for which the AC50 in [8] is 24.7 µM (active) and 16.8 µM (active); in [9], 14.2 µM (active) and 30 µM (active); in assay [10] it was 44.5 µM (active) and 41 µM (active); in assay [1], 17.1 µM (active) and 11.3 µM (active); in assay [2] it was 45.5 µM (active) and 44.5 µM (active); in [3], 18.1 µM (active) and 18.3 µM (active). Besides, the AC50 is 46.1 µM (active) and 45.6 µM (active) in [4]; 5.95 µM (active) and 16.2 µM (active) in assay [5]; 39.6 µM (active) in assay [6]; 47.2 µM (active) and 49.9 µM (active) in assay [7]. For the same molecule, the outcome in assay [6] was inactive.
For the molecule `C=C(C)C(=O)OCCC(F)(F)C(F)(F)C(F)(F)C(F)(F)C(F)(F)C(F)(F)F`, the concentration at half-maximal activity (AC50) in [8] is 2.19 µM (active). The result in assay [8], in assay [9], in assay [10], in [1], in assay [2] and in assay [3] was inactive. The result in assay [4], in assay [5], in [6] and in assay [7] was inactive.
For `C[C@@H]1C[C@H]2[C@@H]3CCC4=CC(=O)C=C[C@]4(C)[C@@]3(F)[C@@H](O)C[C@]2(C)[C@@]1(O)C(=O)COP(=O)(O)O`, the outcome in assay [8], in assay [9], in assay [10], in assay [1], in [2] and in assay [3] was inactive. In addition, the result in assay [4], in assay [5] and in assay [6] was inactive. The AC50 in assay [2] was 3.41 µM (active); in [4] it was 13.3 µM (active); in assay [5], 966 nM (active); in assay [6], 3.58 µM (active); in assay [7], 580 nM (active) and 1.5 µM (active).
